Test results as given in the supplement of paper PMC10849652.
Targets with a hit are over-represented here; the source holds about 7,900 in all. About 0.6% of all pairs of compound and target were hits.

How the values were obtained:
Assay in all cases: log2 fold change, soluble protein after heating vs DMSO (PISA); higher = thermal stabilisation; K562 cells, 10 uM, 30 min; active = over 0.2 and 3.5 SD of the protein, either way, in both replicates (recomputed)
[1] = compound: C1=CC=C(C=C1)[C@H](COC2=CC3=C(C=C2)NC(=O)N3)NC(=O)C4=CC=CN(C4=O)CC5=CC(=C(C=C5)F)F
Summary of the method: (§1)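 Soluble protein was defined as the supernatant after 21,000xg for 90 min. It came from K562 cells at 2×10^6 cells/mL given 10 μM compound for 30 min, heated in aliquots for 3 min across 48°C-58°C, pooled, and extracted in PBS with 0.5% NP-40 at 4°C, and was quantified by TMTpro 16plex LC-MS/MS with equalised channel sums. Thermal stability against control samples, from duplicates, is reported as log2 fold change.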

[2] = compound: CC1=C(SC2=C1C(=N[C@H](C3=NN=C(N32)C)CC(=O)N)C4=CC=C(C=C4)Cl)C
Summary of the method: as §1

[3] = compound: CC1=C2C(=CC=C1)N=C(N(C2=O)C3=CC=CC=C3C)CN4C=NC5=C(N=CN=C54)N
Summary of the method: as §1

[4] = compound: Cc1sc2c(c1C)C(c1ccc(Cl)cc1)=N[C@@H](CC(=O)OC(C)(C)C)c1nnc(C)n1-2
Summary of the method: as §1

[5] = compound: c1ccc([C@@H]2C[C@H]2NC2CCNCC2)cc1
Summary of the method: as §1

Measured: log2 fold change

MFN1 (UniProt Q8IWA4)
Sequence of UniProt Q8IWA4 (Q8IWA4 whole entry, looked up): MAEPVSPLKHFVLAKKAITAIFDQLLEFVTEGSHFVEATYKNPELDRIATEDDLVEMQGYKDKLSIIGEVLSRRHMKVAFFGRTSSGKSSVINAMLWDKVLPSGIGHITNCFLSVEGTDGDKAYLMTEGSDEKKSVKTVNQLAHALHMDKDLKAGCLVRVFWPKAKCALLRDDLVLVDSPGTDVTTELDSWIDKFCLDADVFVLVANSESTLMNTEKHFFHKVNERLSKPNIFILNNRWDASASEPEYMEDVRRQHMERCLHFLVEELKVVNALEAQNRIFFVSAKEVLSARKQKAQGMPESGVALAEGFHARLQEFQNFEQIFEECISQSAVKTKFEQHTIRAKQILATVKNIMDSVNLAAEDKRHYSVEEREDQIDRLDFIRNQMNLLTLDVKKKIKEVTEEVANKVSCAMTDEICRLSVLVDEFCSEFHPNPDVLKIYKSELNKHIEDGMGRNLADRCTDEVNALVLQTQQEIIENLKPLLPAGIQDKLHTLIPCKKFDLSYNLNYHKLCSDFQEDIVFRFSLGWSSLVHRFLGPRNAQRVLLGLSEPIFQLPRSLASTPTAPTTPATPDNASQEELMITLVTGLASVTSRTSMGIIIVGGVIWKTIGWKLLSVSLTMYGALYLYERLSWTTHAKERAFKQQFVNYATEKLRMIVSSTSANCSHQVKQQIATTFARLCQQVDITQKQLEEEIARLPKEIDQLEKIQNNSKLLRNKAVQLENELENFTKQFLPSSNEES
inactive: [1] 0.058 | [2] 0.042 | [3] 0.05 | [4] 0.07 | [5] -0.01

LMBR1 isoform 3 (UniProt Q8WVP7)
Sequence of UniProt Q8WVP7 (Q8WVP7 whole entry, looked up): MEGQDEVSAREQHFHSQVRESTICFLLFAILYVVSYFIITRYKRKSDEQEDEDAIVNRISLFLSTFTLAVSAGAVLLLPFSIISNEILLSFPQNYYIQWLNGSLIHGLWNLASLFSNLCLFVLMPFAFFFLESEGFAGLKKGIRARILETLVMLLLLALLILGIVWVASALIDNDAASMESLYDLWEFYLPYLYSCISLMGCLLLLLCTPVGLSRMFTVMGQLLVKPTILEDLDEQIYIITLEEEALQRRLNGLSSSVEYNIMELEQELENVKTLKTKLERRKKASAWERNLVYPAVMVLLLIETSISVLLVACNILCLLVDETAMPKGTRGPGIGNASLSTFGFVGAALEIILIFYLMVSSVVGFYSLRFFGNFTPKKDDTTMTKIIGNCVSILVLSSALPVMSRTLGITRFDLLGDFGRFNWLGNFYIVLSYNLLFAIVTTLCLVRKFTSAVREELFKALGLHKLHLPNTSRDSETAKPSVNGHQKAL
inactive: [1] -0.194 | [2] 0.147 | [3] -0.134 | [4] -0.349 | [5] 0.078

MCU (UniProt Q8NE86)
Sequence of UniProt Q8NE86 (Q8NE86 whole entry, looked up): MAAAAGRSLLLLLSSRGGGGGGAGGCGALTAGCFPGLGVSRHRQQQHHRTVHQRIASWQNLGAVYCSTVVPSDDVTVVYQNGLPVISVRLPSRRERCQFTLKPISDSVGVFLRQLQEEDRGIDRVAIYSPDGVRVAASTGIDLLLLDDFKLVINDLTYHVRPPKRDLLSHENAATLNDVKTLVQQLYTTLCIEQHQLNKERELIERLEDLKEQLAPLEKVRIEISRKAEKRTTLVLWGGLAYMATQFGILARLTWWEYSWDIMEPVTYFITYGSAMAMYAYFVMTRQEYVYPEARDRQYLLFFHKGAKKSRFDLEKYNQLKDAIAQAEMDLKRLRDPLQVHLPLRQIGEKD
inactive: [1] -0.02 | [2] 0.035 | [3] 0.038 | [4] -0.018 | [5] -0.013

IRF3 (UniProt Q14653)
Sequence of UniProt Q14653 (Q14653 whole entry, looked up): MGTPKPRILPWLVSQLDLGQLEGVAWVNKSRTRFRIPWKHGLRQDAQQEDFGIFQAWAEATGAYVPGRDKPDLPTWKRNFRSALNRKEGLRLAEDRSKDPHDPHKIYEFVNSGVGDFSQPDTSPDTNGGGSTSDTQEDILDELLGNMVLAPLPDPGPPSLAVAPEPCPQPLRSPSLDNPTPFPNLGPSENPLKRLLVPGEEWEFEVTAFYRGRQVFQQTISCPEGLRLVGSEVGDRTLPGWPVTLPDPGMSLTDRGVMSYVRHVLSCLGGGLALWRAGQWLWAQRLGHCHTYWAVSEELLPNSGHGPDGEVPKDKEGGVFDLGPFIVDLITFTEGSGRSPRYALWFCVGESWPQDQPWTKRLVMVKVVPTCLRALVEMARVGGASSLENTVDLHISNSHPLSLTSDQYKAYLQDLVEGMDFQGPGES
inactive: [1] -0.049 | [2] 0.123 | [3] 0.015 | [4] -0.007 | [5] -0.01

LUC7L3 (UniProt O95232)
Sequence of UniProt O95232 (O95232 whole entry, looked up): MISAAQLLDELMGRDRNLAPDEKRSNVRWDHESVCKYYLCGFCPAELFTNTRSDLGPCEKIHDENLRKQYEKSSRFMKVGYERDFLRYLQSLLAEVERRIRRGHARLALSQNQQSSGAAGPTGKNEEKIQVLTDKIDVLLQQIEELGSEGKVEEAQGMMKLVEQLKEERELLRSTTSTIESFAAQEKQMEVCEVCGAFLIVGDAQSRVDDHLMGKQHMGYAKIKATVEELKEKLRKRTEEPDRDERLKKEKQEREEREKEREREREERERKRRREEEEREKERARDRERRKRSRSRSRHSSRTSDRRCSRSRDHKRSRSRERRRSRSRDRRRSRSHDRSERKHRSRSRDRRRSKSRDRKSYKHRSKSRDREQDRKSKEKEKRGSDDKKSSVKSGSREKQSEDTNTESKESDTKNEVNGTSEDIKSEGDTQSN
inactive: [1] 0.002 | [2] -0.021 | [3] 0.023 | [4] 0.021 | [5] 0.028

KPNB1 (UniProt Q14974)
Sequence of UniProt Q14974 (Q14974 whole entry, looked up): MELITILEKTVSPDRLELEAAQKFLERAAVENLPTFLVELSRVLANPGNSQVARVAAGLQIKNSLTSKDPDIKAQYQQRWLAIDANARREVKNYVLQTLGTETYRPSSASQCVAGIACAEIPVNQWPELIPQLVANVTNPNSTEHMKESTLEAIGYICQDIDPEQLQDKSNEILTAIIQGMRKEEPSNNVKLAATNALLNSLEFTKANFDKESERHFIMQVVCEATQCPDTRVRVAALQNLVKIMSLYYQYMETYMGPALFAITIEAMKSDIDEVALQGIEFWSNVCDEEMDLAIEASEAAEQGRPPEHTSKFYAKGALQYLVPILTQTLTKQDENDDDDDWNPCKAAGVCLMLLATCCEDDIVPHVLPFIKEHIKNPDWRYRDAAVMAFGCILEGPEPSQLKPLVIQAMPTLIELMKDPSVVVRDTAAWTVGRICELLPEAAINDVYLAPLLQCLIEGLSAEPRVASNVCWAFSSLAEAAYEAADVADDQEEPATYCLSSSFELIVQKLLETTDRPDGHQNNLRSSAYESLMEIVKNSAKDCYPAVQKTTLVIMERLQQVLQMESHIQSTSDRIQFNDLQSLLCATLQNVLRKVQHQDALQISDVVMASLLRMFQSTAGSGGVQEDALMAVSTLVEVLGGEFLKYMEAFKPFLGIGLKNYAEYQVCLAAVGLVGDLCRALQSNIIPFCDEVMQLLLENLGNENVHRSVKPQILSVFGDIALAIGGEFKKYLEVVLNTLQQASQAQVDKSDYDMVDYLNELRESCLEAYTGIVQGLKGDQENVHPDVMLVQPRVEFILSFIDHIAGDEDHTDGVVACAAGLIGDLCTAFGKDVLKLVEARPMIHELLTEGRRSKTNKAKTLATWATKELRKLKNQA
inactive: [1] -0.035 | [2] -0.018 | [3] -0.024 | [4] 0.001 | [5] -0.021
